Test results: the supplement of paper PMC6555819

Tests used:
Test in all cases: PBM binding z-score (relative to random genomic background probes); higher = stronger binding; sequences stand for … in GC…GCGATTGACAGCGTAGAATGAAGG
[1] = test system: PPARg:RXRa DBDmut IVT, anti-RXR (DBD mutation: RXRa K156A/R161A, NR concentration 270 nM, RXRa partner concentration 90 nM)
Procedure, shortened: (§1)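 Each nuclear receptor dimer, without ligand, was incubated for 1 h on custom Agilent 4×180K protein-binding microarrays. Binding was detected with antibodies against each partner (one per run), and scanned fluorescence was regression-normalized. The binding z-scores are referenced to random human genomic background probes.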

[2] = test system: PPARg:RXRa IVT, anti-PPARg (NR concentration 270 nM, RXRa partner concentration 90 nM)
Procedure, shortened: as §1

[3] = test system: PPARg DBDmut:RXRa IVT, anti-PPARg (DBD mutation: PPARg1 K132A/R137A, NR concentration 270 nM, RXRa partner concentration 90 nM)
Procedure, shortened: as §1

[4] = test system: PPARg DBDmut IVT, anti-PPARg (DBD mutation: PPARg1 K132A/R137A, NR concentration 270 nM)
Procedure, shortened: as §1

[5] = test system: PPARg homodimer (NR concentration 180 nM)
Procedure, shortened: as §1

[6] = test system: PXR:RXRa (NR concentration 270 nM, RXRa partner concentration 90 nM)
Procedure, shortened: as §1

[7] = test system: PXR homodimer (NR concentration 270 nM)
Procedure, shortened: as §1

[8] = test system: RARa:RXR (NR concentration 270 nM, RXRa partner concentration 90 nM)
Procedure, shortened: as §1

[9] = test system: RARa homodimer (NR concentration 270 nM)
Procedure, shortened: as §1

[10] = test system: RARb:RXRa (NR concentration 270 nM, RXRa partner concentration 90 nM)
Procedure, shortened: as §1

| Sequence | PBM binding z-score [1] | PBM binding z-score [2] | PBM binding z-score [3] | PBM binding z-score [4] | PBM binding z-score [5] | PBM binding z-score [6] | PBM binding z-score [7] | PBM binding z-score [8] | PBM binding z-score [9] | PBM binding z-score [10] |
| --- | --- | --- | --- | --- | --- | --- | --- | --- | --- | --- |
| CAAACTAGGTGAAAGGTCAAAGTCGAGCCAACCA | 8.64 | 9.19 | 5.27 | 2.48 | 8.98 | 6.14 | 1.76 | 8 | 3.76 | 5.05 |
| ATCGGAAGGTCGAAGGTGAGTATACCCACCCGAA | -0.338 | 1.53 | 0.343 | -0.28 | 1.26 | 1.65 | 0.401 | 2.34 | -0.118 | 2.55 |
| TCTATTAGTTGAAAGGCAACCGACGAGTCCGTTT | 2.63 | 0.0769 | 0.573 | -0.131 | 1.05 | 0.694 | 0.704 | 0.467 | 1.11 | 0.44 |
| CAAACTAGGTCACAGAGGTGAAAGTCCGTGCGTA | 8.61 | 8.94 | 5.86 | 4.85 | 2.36 | 3.51 | 0.909 | 4.08 | 0.879 | 4.42 |
| TAGCCTAGGTCAGATCGGGTCAGTATACGCTATA | 0.599 | 2.06 | -0.409 | 0.264 | 0.633 | 4.16 | -0.399 | 2.21 | -0.275 | 3.55 |
| GCTCGGTGGACAAGGTCAGAGCTTTGTCCGTAGA | 0.124 | 0.413 | -1.69 | -0.301 | 0.136 | 1.68 | -0.455 | 2.25 | -0.966 | 2.68 |
| ATATGTAGGTTACAGCCGGGTCATTCAGGCTATG | 7.69 | 7.35 | 1.69 | 1.39 | 1.97 | 3.43 | 1.66 | 3.51 | 0.487 | 2.26 |
| ACCGAAAGGTCGAGGTGAGTATAGAGAAAGGGAA | 0.771 | 2.17 | 0.276 | 0.807 | 1.13 | 2.31 | 0.286 | 3 | 0.981 | 4.17 |
| AGAACGAGGGCACGCTGAGTTGATAGGAGAGTAG | 3.83 | 3.7 | 0.653 | 0.276 | 0.451 | 1.1 | 0.0753 | 0.906 | -0.652 | 2.37 |
| GTACCAAGGTGAAAAGGTCGTTGATGAGTAGGCG | 1.77 | 2.85 | 0.246 | -0.0504 | 2.35 | 2.73 | 0.862 | 3.71 | 0.82 | 3.35 |
| TGTAGTTGGTCAAAGGTCACACACTCGAAATGCG | 1.7 | 6.41 | 2.33 | 2.58 | 5.57 | 6.06 | 1.72 | 7.38 | 3.74 | 4.86 |
| CAGCCTAGGTCATGGCCAGTATAGGAGGAACGTT | 2.64 | 2.68 | -0.045 | -0.826 | 1.72 | 1.53 | -0.702 | 2.45 | 0.132 | 3.99 |
| CCTTACGGGTCACGCCAGGTTATAGCATCGGAGT | 3.85 | 4.83 | 0.182 | 0.0773 | 2.19 | 5.46 | 0.316 | 4.98 | 1.14 | 4.35 |
| CGTCAAAGTTCAACTTAGGTAACGTAAAGCACGC | -0.00853 | 2.1 | 0.537 | 0.683 | 4.03 | 5.5 | 4.07 | 4.61 | 2.1 | 5.38 |
| CCTTACGGGTCACTCCAGGTTATAACATCGGAGT | 2.06 | 3.72 | 1.23 | 0.622 | 1.05 | 4.66 | 0.462 | 3.51 | -0.23 | 3.67 |
| ACTATAAGTTGACTTAGGGCAACCGATACGACGC | -0.174 | 0.419 | 0.924 | 0.648 | 0.0162 | 0.385 | 0.624 | 0.604 | 0.56 | 1.2 |
| ACTAGTTCGTCAGCTGAGGTCACACACAATTCGG | 0.735 | 2.22 | 0.493 | 1.22 | 2.47 | 5.11 | 2.76 | 4.66 | 1.82 | 3.52 |
| CCTCACGGGTCACTGACAGGTTATAGCATTTGGA | 1.77 | 2.15 | -0.537 | -0.176 | 1.89 | 3.33 | 0.0959 | 3.98 | 0.868 | 3.85 |
| ATCGAAAGGTGGTGAGGTGAGTATACAGAAAGGC | -0.246 | 0.807 | 0.968 | 1.51 | 0.911 | 0.257 | 0.574 | 0.614 | 0.646 | 0.849 |
| GGAACGAGGGCAAGGTTGATAGCATCTGTCGACG | 3.31 | 3.93 | 0.295 | -0.611 | 0.79 | 0.705 | -0.0103 | 0.822 | 0.206 | 2.52 |
| TCTAGCAGGCCAGAGGGGCACTCAAGAGGTACGG | 0.959 | -0.0435 | -0.531 | -0.834 | -0.877 | -0.511 | -0.673 | -0.329 | -0.905 | 0.329 |
| CGAACTAGGTCATCCAGGACAGTGACTACATTGA | 8.16 | 8.47 | 4 | 0.771 | 3.18 | 1.88 | 1.13 | 2.32 | 0.438 | 3.95 |

| Sequence | PBM binding z-score [1] | PBM binding z-score [2] | PBM binding z-score [3] | PBM binding z-score [4] | PBM binding z-score [5] | PBM binding z-score [6] | PBM binding z-score [7] | PBM binding z-score [8] | PBM binding z-score [9] | PBM binding z-score [10] |
| --- | --- | --- | --- | --- | --- | --- | --- | --- | --- | --- |
| CAGCCTAGGTCAGGGCCATTATAGGAGGAACGTT | 1.48 | 1.78 | -0.531 | -0.742 | 0.564 | 0.649 | -0.202 | 1.15 | 0.229 | 3.45 |
| ATATGTAGGTTAGCTGGGGTCATACAGACTAGGC | 6.97 | 6.06 | 1.52 | 1.48 | 2.67 | 6.28 | 3.07 | 5.89 | 1.68 | 3.13 |
| ATCTCCAGGTAACCAAGTTCAGTGAATGCCGAAC | 0.934 | 1.52 | 0.875 | 0.957 | 0.841 | 2.24 | 2.55 | 0.649 | 0.534 | 0.985 |
| CTACCAATGTGAACAAGGTCGTTGATTACTATTC | 0.604 | 0.639 | 0.446 | 0.752 | 0.968 | 1.99 | 1.41 | 1.89 | 1.01 | 0.831 |
| CCTACTGGGCCATTCAGAAGTCATTGATCATATG | 4.43 | 3.36 | -0.17 | -0.487 | 0.0197 | -0.557 | -0.689 | -0.413 | 0.126 | 0.115 |
| AGAATGAGGTTATACGTCGATCAGGGAAGAAAGT | 2.6 | 2.09 | 0.671 | 0.354 | 0.876 | 0.925 | 0.396 | 1.51 | 0.313 | 1.34 |
| TCTTGTAGATCAATGGTTAAGAAAGCCGAAGCCT | 1.89 | 0.567 | 0.47 | 0.225 | -0.106 | 0.039 | -0.283 | 0.142 | 0.324 | -0.236 |
| GCATATAGATAATACAAGGTGAAAGTCCGATTGT | 0.0768 | 0.523 | 1.29 | 0.755 | 0.731 | 0.197 | 0.246 | 0.795 | 0.194 | 0.165 |
| AGAATGAGGTTGAGATCAGGGAAACAGAATACAT | -0.749 | -0.0669 | 0.897 | 0.0775 | 0.146 | 0.154 | 0.387 | 0.681 | 0.16 | 0.263 |
| ACTATTAGTTGACTTAGGGCAACCGGTACGACGC | 0.0602 | 0.506 | 0.963 | 0.218 | 0.403 | 0.35 | 0.564 | 0.898 | 0.577 | 1.14 |
| AATACAAGGTCACTAGGCCAGAGTAGGTACGAAT | 4.85 | 6.56 | 2.9 | 1.98 | 3.01 | 3.63 | 0.919 | 4.05 | 1.19 | 5.31 |
| CCTTACGGGTCAACGTTATAGCACGGGTGGTACG | 2 | 3.53 | 0.108 | -0.133 | 1.79 | 3.18 | -0.188 | 3.99 | 0.25 | 4.13 |
| CGTCCAAGGTCAGCAGGTCAGTAAAAGCGACGTG | 2.72 | 3.62 | 0.159 | -0.726 | 3.33 | 3.43 | 0.607 | 4.46 | 0.549 | 5.51 |
| ATCTCTAGGTAAAGTTCAGTTAAAGATCGATAGA | 2.25 | 2.63 | 1.03 | 0.905 | 2.02 | 2.33 | 1.72 | 1.81 | 1.83 | 2.78 |
| ATATGTAGGATAAGGGTCATTCAGGTTGGTTCGC | 4.06 | 5.32 | 1.23 | 0.978 | 3.23 | 4.9 | 2.87 | 4.72 | 2.11 | 3.18 |
| CGTCCAAGGTCAAGGTCAGTGGAAGAGACTCGAA | 3.54 | 4.55 | 0.113 | -0.109 | 3.84 | 4.68 | 1.08 | 4.79 | 0.944 | 5.61 |
| TCTACTAGGTCAACGATGGTCAGCTAATCTGCTA | 7.66 | 7.96 | 1.25 | 1.79 | 1.93 | 1.93 | 0.246 | 2.54 | 1.28 | 4.23 |
| GATACAGGGTCAAGGCCAGAGCACGCGTATTGAT | 2.49 | 4.08 | 0.585 | 0.0811 | 2.41 | 3.86 | 0.352 | 4.64 | 0.569 | 4.5 |
| TGTCAAAGTTAAAAGGTAACGTAAGTATCCACAC | -0.253 | 2.08 | 1.24 | 0.84 | 0.261 | 0.715 | 0.361 | 1.23 | 0.69 | 1.33 |
| AGAACGAGGGCACGTTGAGTTGATAGCAGAGTAG | 3.79 | 3.75 | 0.741 | -0.039 | 0.701 | 1.33 | 0.471 | 0.629 | -0.287 | 2.42 |
| GGAACAAGGGCATTCGAGTTGATAGCATGGCGAT | 2.21 | 1.65 | -0.248 | -0.286 | 0.614 | 3.18 | 0.975 | 0.884 | 0.198 | 2.02 |
| CCTAGTTGGTCAGGAGGTCACTCACCGGATATGA | 1.33 | 2.97 | 0.254 | 0.0226 | 3.04 | 3.74 | 0.903 | 3.94 | 2.42 | 3.41 |
